# In the supplement of paper PMC4022240:
# ± gives the standard deviation.
# T1: HaloTag-ATRX ADD domain (163-292)
# T1 chain: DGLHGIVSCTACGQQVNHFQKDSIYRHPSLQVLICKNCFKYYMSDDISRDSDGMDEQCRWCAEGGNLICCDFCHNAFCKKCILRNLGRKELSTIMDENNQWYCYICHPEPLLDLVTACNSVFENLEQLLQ
# Assays:
# Test in all cases: peptide microarray binding signal (635 nm), min-max normalized on array (fraction of array maximum); higher = stronger binding
# [1] = target: T1, HaloTag-ATRX ADD domain (163-292)
# In short: (§1)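 For each library, binding signal was taken as the triplicate-spot mean intensity and then min-max scaled. Spots of histone 13-mer peptide–cellulose conjugates on nitrocellulose, printed in triplicate with a Cy3 tracer, were probed for 1 h at 4°C with either biotin-labelled HaloTag reader fusions (10 nM to 1 μM) and streptavidin-Alexa Fluor 647 or rabbit histone antibodies (1:10,000 to 1:2,000) and anti-rabbit Alexa 647. Readout at 635 nm came from an Axon GenePix 4000B.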
# [2] = target: HaloTag-ING2 PHD (mouse Ing2 200-280)
# In short: as §1
# [3] = target: anti-H3K4me3 antibody ab8580
# In short: as §1
# [4] = target: anti-H3K9me3 antibody ab8898
# In short: as §1
# [5] = peptide region: H4 8-19, peptide modifications: H4K12ac, binder concentration: 1:2,000 dilution
# [6] = peptide region: H4 8-19, peptide modifications: H4K12ac, binder concentration: 1:10,000 dilution
# [7] = peptide region: H4 8-19, peptide modifications: H4R17me1, binder concentration: 1:2,000 dilution
# [8] = peptide region: H4 8-19, peptide modifications: H4R17me1, binder concentration: 1:10,000 dilution
# [9] = peptide region: H4 8-19, peptide modifications: H4K8ac H4K12ac H4K16ac, binder concentration: 1:2,000 dilution
# [10] = peptide region: H4 8-19, peptide modifications: H4K16ac H4R17me2a, binder concentration: 1:2,000 dilution
# [11] = peptide region: H4 1-13, peptide modifications: H4S1ph H4K12ac, binder concentration: 1:2,000 dilution
# [12] = peptide region: H4 1-13, peptide modifications: H4S1ph H4K12ac, binder concentration: 1:10,000 dilution
# [13] = peptide region: H4 8-19, binder concentration: 1:2,000 dilution
# [14] = peptide region: H4 8-19, binder concentration: 1:10,000 dilution
# [15] = peptide region: H4 8-19, peptide modifications: H4K8ac H4K16ac, binder concentration: 1:2,000 dilution
# [16] = peptide region: H4 8-19, peptide modifications: H4K8ac H4K16ac, binder concentration: 1:10,000 dilution
# [17] = peptide region: H4 8-19, peptide modifications: H4K16ac H4R17me2s, binder concentration: 1:2,000 dilution
# [18] = peptide region: H4 8-19, peptide modifications: H4K8ac H4K12ac, binder concentration: 1:2,000 dilution
# [19] = peptide region: H4 8-19, peptide modifications: H4K8ac H4K12ac, binder concentration: 1:10,000 dilution
# [20] = peptide region: H4 1-13, peptide modifications: H4S1ph H4R3cit, binder concentration: 1:2,000 dilution
# [21] = peptide region: H4 1-13, peptide modifications: H4S1ph H4R3cit, binder concentration: 1:10,000 dilution
# [22] = peptide region: H4 1-13, peptide modifications: H4S1ph, binder concentration: 1:2,000 dilution
# [23] = peptide region: H4 1-13, peptide modifications: H4S1ph, binder concentration: 1:10,000 dilution
binder,measurement,setting,value
KGLGKGGAKRHRK [H4 8-19 K G L G Kac G G A K R H R K],peptide microarray binding signal,"[1]; peptide region: H4 8-19, peptide modifications: H4K12ac, binder concentration: 50 nM",0.00743 ± 0.00047
same,peptide microarray binding signal,"[1]; peptide region: H4 8-19, peptide modifications: H4K12ac, binder concentration: 500 nM",0.0289 ± 0.0017
same,peptide microarray binding signal,"[2]; peptide region: H4 8-19, peptide modifications: H4K12ac, binder concentration: 10 nM",0.00352 ± 0.00036
same,peptide microarray binding signal,"[2]; peptide region: H4 8-19, peptide modifications: H4K12ac, binder concentration: 100 nM",0.0073 ± 0.00023
same,peptide microarray binding signal,[3]; [5],0.000189 ± 2e-06
same,peptide microarray binding signal,[3]; [6],0.00302 ± 6.8e-05
same,peptide microarray binding signal,[4]; [5],0.0031 ± 4e-05
same,peptide microarray binding signal,[4]; [6],0.00283 ± 0.00018
KGLGKGGAKRHRK [H4 8-19 K G L G K G G A K Rme H R K],peptide microarray binding signal,"[1]; peptide region: H4 8-19, peptide modifications: H4R17me1, binder concentration: 50 nM",0.00987 ± 0.0027
same,peptide microarray binding signal,"[1]; peptide region: H4 8-19, peptide modifications: H4R17me1, binder concentration: 500 nM",0.016 ± 0.0014
same,peptide microarray binding signal,"[2]; peptide region: H4 8-19, peptide modifications: H4R17me1, binder concentration: 10 nM",0.00352 ± 6.8e-05
same,peptide microarray binding signal,"[2]; peptide region: H4 8-19, peptide modifications: H4R17me1, binder concentration: 100 nM",0.00865 ± 0.00034
same,peptide microarray binding signal,[3]; [7],0.00119 ± 0.0002
same,peptide microarray binding signal,[3]; [8],0.00148 ± 8e-05
same,peptide microarray binding signal,[4]; [7],0.00112 ± 4.3e-05
same,peptide microarray binding signal,[4]; [8],0.00138 ± 1.4e-05
KGLGKGGAKRHRK [H4 8-19 Kac G L G Kac G G A Kac R H R K],peptide microarray binding signal,"[1]; peptide region: H4 8-19, peptide modifications: H4K8ac H4K12ac H4K16ac, binder concentration: 500 nM",0.000476 ± 4.9e-06
same,peptide microarray binding signal,"[2]; peptide region: H4 8-19, peptide modifications: H4K8ac H4K12ac H4K16ac, binder concentration: 100 nM",7.09e-05 ± 1.5e-06
same,peptide microarray binding signal,[3]; [9],1.89e-05 ± 2.2e-07
same,peptide microarray binding signal,[4]; [9],3.02e-05 ± 3.4e-07
KGLGKGGAKRHRK [H4 8-19 K G L G K G G A Kac Rme2a H R K],peptide microarray binding signal,"[1]; peptide region: H4 8-19, peptide modifications: H4K16ac H4R17me2a, binder concentration: 500 nM",0
same,peptide microarray binding signal,"[2]; peptide region: H4 8-19, peptide modifications: H4K16ac H4R17me2a, binder concentration: 100 nM",0.000283
same,peptide microarray binding signal,[3]; [10],1.89e-05 ± 2.2e-07
same,peptide microarray binding signal,[4]; [10],1.51e-05 ± 1.7e-07
SGRGKGGKGLGKG [H4 1-13 Sph G R G K G G K G L G Kac G],peptide microarray binding signal,"[1]; peptide region: H4 1-13, peptide modifications: H4S1ph H4K12ac, binder concentration: 50 nM",0.00392 ± 0.00035
same,peptide microarray binding signal,"[1]; peptide region: H4 1-13, peptide modifications: H4S1ph H4K12ac, binder concentration: 500 nM",0.0105 ± 0.00038
same,peptide microarray binding signal,"[2]; peptide region: H4 1-13, peptide modifications: H4S1ph H4K12ac, binder concentration: 10 nM",0.00269 ± 6.6e-05
same,peptide microarray binding signal,"[2]; peptide region: H4 1-13, peptide modifications: H4S1ph H4K12ac, binder concentration: 100 nM",0.00893 ± 0.00049
same,peptide microarray binding signal,[3]; [11],0.000378 ± 1e-05
same,peptide microarray binding signal,[3]; [12],0.000742 ± 1.3e-05
same,peptide microarray binding signal,[4]; [11],0.000649 ± 0.00018
same,peptide microarray binding signal,[4]; [12],0.00075 ± 7.9e-06
KGLGKGGAKRHRK [H4 8-19 K G L G K G G A K R H R K],peptide microarray binding signal,"[1]; peptide region: H4 8-19, binder concentration: 50 nM",0.00495 ± 5.5e-05
same,peptide microarray binding signal,"[1]; peptide region: H4 8-19, binder concentration: 500 nM",0.0131 ± 0.0015
same,peptide microarray binding signal,"[2]; peptide region: H4 8-19, binder concentration: 10 nM",0.00466 ± 0.00021
same,peptide microarray binding signal,"[2]; peptide region: H4 8-19, binder concentration: 100 nM",0.0136 ± 0.0014
same,peptide microarray binding signal,[3]; [13],0.000793 ± 4.3e-05
same,peptide microarray binding signal,[3]; [14],0.00154 ± 3e-05
same,peptide microarray binding signal,[4]; [13],0.000529 ± 1.3e-05
same,peptide microarray binding signal,[4]; [14],0.0011 ± 1.1e-05
KGLGKGGAKRHRK [H4 8-19 Kac G L G K G G A Kac R H R K],peptide microarray binding signal,"[1]; peptide region: H4 8-19, peptide modifications: H4K8ac H4K16ac, binder concentration: 50 nM",0.000439 ± 1.5e-05
same,peptide microarray binding signal,"[1]; peptide region: H4 8-19, peptide modifications: H4K8ac H4K16ac, binder concentration: 500 nM",9.52e-05 ± 1e-06
same,peptide microarray binding signal,"[2]; peptide region: H4 8-19, peptide modifications: H4K8ac H4K16ac, binder concentration: 10 nM",0.0043 ± 0.0012
same,peptide microarray binding signal,"[2]; peptide region: H4 8-19, peptide modifications: H4K8ac H4K16ac, binder concentration: 100 nM",0.000283
same,peptide microarray binding signal,[3]; [15],0.000113
same,peptide microarray binding signal,[3]; [16],0.00143 ± 0.00034
same,peptide microarray binding signal,[4]; [15],4.53e-05
same,peptide microarray binding signal,[4]; [16],5.77e-05 ± 6.6e-07
KGLGKGGAKRHRK [H4 8-19 K G L G K G G A Kac Rme2s H R K],peptide microarray binding signal,"[1]; peptide region: H4 8-19, peptide modifications: H4K16ac H4R17me2s, binder concentration: 500 nM",0.000286 ± 1.8e-05
same,peptide microarray binding signal,"[2]; peptide region: H4 8-19, peptide modifications: H4K16ac H4R17me2s, binder concentration: 100 nM",0.000283 ± 5.7e-06
same,peptide microarray binding signal,[3]; [17],5.66e-05
same,peptide microarray binding signal,[4]; [17],1.51e-05 ± 1.7e-07
KGLGKGGAKRHRK [H4 8-19 Kac G L G Kac G G A K R H R K],peptide microarray binding signal,"[1]; peptide region: H4 8-19, peptide modifications: H4K8ac H4K12ac, binder concentration: 50 nM",0.000251 ± 1.2e-05
same,peptide microarray binding signal,"[1]; peptide region: H4 8-19, peptide modifications: H4K8ac H4K12ac, binder concentration: 500 nM",0.000143 ± 2.7e-06
same,peptide microarray binding signal,"[2]; peptide region: H4 8-19, peptide modifications: H4K8ac H4K12ac, binder concentration: 10 nM",0.00567 ± 0.0013
same,peptide microarray binding signal,"[2]; peptide region: H4 8-19, peptide modifications: H4K8ac H4K12ac, binder concentration: 100 nM",0.000496
same,peptide microarray binding signal,[3]; [18],0.000113
same,peptide microarray binding signal,[3]; [19],0.00165 ± 0.00042
same,peptide microarray binding signal,[4]; [18],6.04e-05 ± 6.8e-07
same,peptide microarray binding signal,[4]; [19],5.77e-05 ± 6.6e-07
SGRGKGGKGLGKG [H4 1-13 Sph G Rcit G K G G K G L G K G],peptide microarray binding signal,"[1]; peptide region: H4 1-13, peptide modifications: H4S1ph H4R3cit, binder concentration: 50 nM",0.00335 ± 0.00024
same,peptide microarray binding signal,"[1]; peptide region: H4 1-13, peptide modifications: H4S1ph H4R3cit, binder concentration: 500 nM",0.00524 ± 0.00019
same,peptide microarray binding signal,"[2]; peptide region: H4 1-13, peptide modifications: H4S1ph H4R3cit, binder concentration: 10 nM",0.00281 ± 4.1e-05
same,peptide microarray binding signal,"[2]; peptide region: H4 1-13, peptide modifications: H4S1ph H4R3cit, binder concentration: 100 nM",0.00418 ± 0.0002
same,peptide microarray binding signal,[3]; [20],0.000378 ± 3.9e-06
same,peptide microarray binding signal,[3]; [21],0.000685 ± 7.2e-06
same,peptide microarray binding signal,[4]; [20],0.000136
same,peptide microarray binding signal,[4]; [21],0.00121 ± 0.00012
SGRGKGGKGLGKG [H4 1-13 Sph G R G K G G K G L G K G],peptide microarray binding signal,"[1]; peptide region: H4 1-13, peptide modifications: H4S1ph, binder concentration: 50 nM",0.00608 ± 0.0013
same,peptide microarray binding signal,"[1]; peptide region: H4 1-13, peptide modifications: H4S1ph, binder concentration: 500 nM",0.0121 ± 0.00045
same,peptide microarray binding signal,"[2]; peptide region: H4 1-13, peptide modifications: H4S1ph, binder concentration: 10 nM",0.00328 ± 0.00014
same,peptide microarray binding signal,"[2]; peptide region: H4 1-13, peptide modifications: H4S1ph, binder concentration: 100 nM",0.0039 ± 0.00041
same,peptide microarray binding signal,[3]; [22],0.00111 ± 0.00012
same,peptide microarray binding signal,[3]; [23],0.00131 ± 2.6e-05
same,peptide microarray binding signal,[4]; [22],0.000362 ± 6.3e-06
same,peptide microarray binding signal,[4]; [23],0.00075 ± 7.9e-06
